These sequences were tested against ROCK2 (assay: pooled miR-30 sensor sort-seq; sequence = guide strand). Conditions: shRNA.
TTTTCTGACATTTTTAGTGTGT gave a sensor-assay potency score (higher = more potent) of 0.278. Sequence TCTATTGTTAGATTCCAGCTGC has a sensor-assay potency score (higher = more potent) of 0.544. TTTATCTGCTAGTCGTGCCTTT showed a sensor-assay potency score (higher = more potent) of 0.209. With TTTCTAACTGTCTTAATGCTGA the sensor-assay potency score (higher = more potent) was -0.42. With TTTTGCTGTATCTTCATTGAAG the sensor-assay potency score (higher = more potent) was -0.765. In the case of TTCTGCTTCGAGCTGATCCTGG, the sensor-assay potency score (higher = more potent) is reported as -0.437. TAGATGTCCATGTTTATCCAAG showed a sensor-assay potency score (higher = more potent) of -1.07. In the case of TATTTTTATCTGCTAGTCGTGC, the sensor-assay potency score (higher = more potent) is reported as -0.412. Work on TTGAGAAATACTGTTCTGCTTC yielded a sensor-assay potency score (higher = more potent) of 0.537. In the case of TAACTTGGCAGTCTCCAGCAGG, the sensor-assay potency score (higher = more potent) is reported as -1.05. In the case of TAAAGCATTGGTTTCATCCAGT, the sensor-assay potency score (higher = more potent) is reported as 0.0253.

These sequences were tested against ROPN1 in the same assay as above. Conditions: shRNA.
Work on TCCATGTAGTTTAGCATCCTGC yielded a sensor-assay potency score (higher = more potent) of -1.26. For TATGGTCACATGATAAGACCTC, the sensor-assay potency score (higher = more potent) was -0.256. For ATTCTGAAGTACAATCATCTCT, the sensor-assay potency score (higher = more potent) was 0.029. With TGAAGTACAATCATCTCTGTAT the sensor-assay potency score (higher = more potent) was 0.335.

Reference: the OligoGym collection
